The values that follow come from PubChem BioAssay (NCI).

Structures are written as SMILES. The panel holds about 83,000 compounds, 20% with a hit somewhere; the sample as a whole holds those more often.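 Values shown are percent growth following 48 h exposure of cells in 96-well plates to a single concentration of compound; below 10 was considered active.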 Unmarked numbers belong to inactive results. Calls of active or inactive are those of the source.

The assay deals with NCI-H322M lung. Nature of the assay: NCI-60 one-dose screen, 48 h (100 = growth as untreated, 0 = no growth, -100 = all killed). The following applies: 10 µM unless noted. As to the method: Growth inhibition of the NCI-H322M human Non-Small Cell Lung tumor cell line is measured as a screen for anti-cancer activity. Cells are grown in 96 well plates and exposed to the test compound for 48 hours. Compounds are tested at a single concentration, which is 10^-5 M for most compounds. The reported endpoint is percent growth (GI% or GIPRCNT), where numbers from 0 - 100% represent growth inhibition, and numbers from -100% - 0 represent cell death. For example, a value of 40 represents 60% growth inhibition. A value of 0 means no net growth occurred over the course of the experiment. A value of -40 indicates 40% of cells at the beginning of the experiment died by the end of the experiment. A value of -100 means all cells are dead at the end of the experiment.
NCI-60 Human Tumor Cell Lines Screen was performed using the standard one-dose NCI protocol, which is described in more detail at https://dtp.cancer.gov/discovery_development/nci-60/default.htm.
Compounds with GIPRCNT values below 10 were considered active. Activity score was based on GIPRCNT using the following formula: […]
Score is 0 for GIPRCNT values of 100 or above, 50 for GIPRCNT values of 0, and 100 for GIPRCNT values of -100.
As for `CCCC(=O)NC(c1cccnc1)c1cc(C(C)=O)c2cccnc2c1O` (stereo not given), the growth was 26.9%.
Then `O=C1CC2(CCOCC2)Oc2ncccc21`, with 103%; and `CCOC(=O)c1c(Nc2ccccc2)nn2c(-c3ccc(Br)cc3)ccnc12`, with 79.1%.
Consider `C#Cc1ccc(NC(=O)c2ccc(/C=C/C(=O)c3nccn3C)cc2)c(F)c1`, for which the growth is 19.8%.
In the case of `C#CCOc1ccccc1C(Nc1ccccc1)c1nnnn1C1CCCCC1` (stereo not given) it was 92.5%; in that of `CCOC(=O)Nc1ccc(-c2nc(-c3cccc(O)c3)c(-c3ccnc(Br)c3)[nH]2)cc1`, 54.7%.
Take `CC(=O)c1sc(Nc2cccc(Nc3nc(C)c(C)s3)c2)nc1C`: the growth is 61.7%.
In the case of `CCN(CC)CCN1C(=O)c2c(c3c4cccnc4[nH]c3c3ccc4ccccc4c23)C1=O` it was 76.7%; in that of `COc1cc(OC)c(S(N)(=O)=O)cc1C(=O)/C=C/c1ccccc1`, 64.6%; in that of `CC1(COc2ccc3ncc(C#Cc4cncc(C(=O)Nc5cc(C(C)(C)C)on5)c4)n3n2)COC1`, 60.4%.
In the case of `COc1ccc(-c2nc(SCCC(C)C)nc(N/N=C\c3ccc(O)cc3)c2C#N)cc1` it was 82.7%.
For `NS(=O)(=O)c1ccc(Nc2nc(N/N=C/c3ccc([N+](=O)[O-])cc3)nc(Nc3ccccc3)n2)cc1`, the growth is 39.5%.
In the case of `COc1ccc(S(=O)(=O)NCCCNc2nccc(-n3cnc4ccccc43)n2)cc1` it was 104%; in that of `Cc1cnc2nc(NN)[nH]n12`, 100%.
Take `CC1(C)CC[C@]2(C(=O)O)CC[C@]3(C)C(=CCC4[C@@]5(C)C[C@@H](O)[C@@H]6OC(c7ccccc7O)OC[C@@]6(C)C5CC[C@]43C)C2C1` (stereo not given in full): the growth is 40.5%.
Then `O=C1/C(=C/c2ccc([N+](=O)[O-])cc2)SC(=Nc2ccccc2)N1Nc1ccccc1`, with 60.9%; and `N#C/C(=C\c1ccc(-c2ccc(F)cc2)o1)C(=O)Nc1ncc(Cc2ccc(Cl)cc2Cl)s1`, with 13.8%; and `COc1ccc2c(c1)oc1c3[nH]c4ccccc4c3c3c(c21)C(=O)N(O)C3=O`, with 65.5%.
`CCCC(=O)NC(c1cccnc1)c1ccc2c(C)ccnc2c1O` (stereo not given): the growth is 27.2%.
In the case of `CC(C)=CCC[C@](C)(O)[C@H]1CC[C@]2(C)[C@@H]1CC[C@@H]1[C@@]3(C)CCC(NC(=O)c4ccccc4C(=O)O)C(C)(C)[C@@H]3CC[C@]12C` (stereo not given in full) it was 104%.
In the case of `Cc1cc(=O)n2nc(-c3c[nH]c4ccccc34)sc2n1` it was 93.4%; in that of `CC1OC(O[C@@H]2[C@H](O)C(CO)OC(O[C@H]3COC(O[C@H]4CC[C@]5(C)[C@H]6CC[C@]78OC[C@@]9(CC[C@](C)(C=O)C[C@H]97)C(=O)C[C@@]8(C)[C@]6(C)CC[C@H]5C4(C)C)[C@@H](O)[C@@H]3O)[C@H]2OC2OC[C@@H](O)[C@@H](O)[C@@H]2O)[C@@H](O)[C@@H](O)[C@H]1O` (stereo not given in full), 93.3%; in that of `O=C1[C@H]2Cc3c([nH]c4ccccc34)[C@H](c3ccc(Cl)cc3)N2C(=O)CN1C1CCN(Cc2c(Cl)cccc2Cl)CC1`, 96.9%.
Then `Oc1ccc(CSc2nnc(-c3ccc(Br)cc3)n2-c2ccccc2)c2cccnc12`, with 52.4%; and `COc1ccc(N2C(=O)c3cc(OC)c(OC)cc3NC2SCc2ccccc2)cc1` (stereo not given), with 104%; and `Cc1cn(-c2cc(NC(=O)c3cncc(C#Cc4cnc5ccc(O[C@H]6CCOC6)nn45)c3)cc(C(F)(F)F)c2)cn1`, with 105%.
Regarding `O=S(=O)(Nc1cc(Cl)c(F)c(Cl)c1)c1ccc(-c2cnc(C3CC3)o2)cc1`, the growth was 49.9%.
In the case of `O=C(CCCCCCN1CC(=O)N2[C@@H](c3cccc(Br)c3)c3[nH]c4ccccc4c3C[C@H]2C1=O)NO` it was 42.2%; in that of `Cc1cc(O)c2c(c1)C(=O)C(c1c(C)cc3c(c1O)C(=O)C=CC3=O)=CC2=O`, 110%.
In the case of `NC(=O)c1c(NC(=O)c2cccc(C(F)(F)F)c2F)sc2c1CCC(=O)C2` it was 98.6%.
In the case of `COc1cc2c3c(n(CCCN4CCCCC4)c(=O)c2cc1OC)-c1cc2c(cc1C3=O)OCO2` it was -96.4% (active); in that of `CN(C)c1ncc(/C=C2\SC(=S)N(Cc3ccccc3Cl)C2=O)s1`, 80.5%; in that of `COc1cc(C2CC(c3ccc(Nc4nc(NCCO)nc(Nc5ccc(Cl)cc5)n4)cc3)=Nc3c(N)nc(N)nc3N2)cc(OC)c1OC` (stereo not given), 82.2%.
In the case of `N#C/C(=C\c1ccc(N2CCCCC2)cc1)C(=O)Nc1sc2c(c1C#N)CCC2`, the growth is 99.4%.
Then `COc1ccc(-c2no[n+]([O-])c2Nc2ccccc2Br)cc1`, with 96.8%.
For the compound `C#C[C@]1(O)CC[C@H]2[C@@H]3CC=C4c5sc(-c6cccc(F)c6)nc5CC[C@]4(C)[C@H]3CC[C@@]21C`, the growth was 73.8%.
Then `O=C1c2c(c3c4cc(O)ccc4oc3c3[nH]c4ccccc4c23)C(=O)N1O`, with 2.25% (active).
In the case of `CSc1nccc(-c2c(-c3ccc(F)c(OCc4ccc(F)cc4)c3)nc3sccn23)n1` it was 91.3%.
With `CN(C)c1ccc(/C=N/Nc2nc(N/N=C/c3ccc(N(C)C)cc3)nc(N3CCOCC3)n2)cc1`, the growth was 100%.
In the case of `NC(=S)N/N=C(/C=C/c1cn(-c2ccccc2)nc1-c1ccc(Cl)cc1)c1cc2ccccc2oc1=O` it was 60%.
